Reference: PubChem BioAssay AID1851 (National Center for Advancing Translational Sciences (NCATS), 2009)
The campaign covered roughly 16,000 compounds. About 2,600 (16%) were called active. Not shown: some 20% with an inconclusive outcome. These entries were drawn from the full list. Values without a mark were called inactive. Calls follow the shape of the dose curve; as a rule, active = well fitted curve in the direction sought with a large enough effect; inconclusive = small, poorly fitted or top-dose-only effect, or effect the other way; inactive = no such curve, though single readings can be large or run the other way.

target: Cytochrome P450 2D6 (Homo sapiens) (UniProt P10635); assay: Cytochrome panel assay with activity outcomes; settings: recombinant CYP, pro-luciferin dealkylation, luminescence, p450-cyp2d6; series mostly up to 57.1 µM
% is scaled to controls: 0 for no effect and ±100 for the full control effect.

Chain of Cytochrome P450 2D6 (Homo sapiens) (P10635 whole entry, looked up): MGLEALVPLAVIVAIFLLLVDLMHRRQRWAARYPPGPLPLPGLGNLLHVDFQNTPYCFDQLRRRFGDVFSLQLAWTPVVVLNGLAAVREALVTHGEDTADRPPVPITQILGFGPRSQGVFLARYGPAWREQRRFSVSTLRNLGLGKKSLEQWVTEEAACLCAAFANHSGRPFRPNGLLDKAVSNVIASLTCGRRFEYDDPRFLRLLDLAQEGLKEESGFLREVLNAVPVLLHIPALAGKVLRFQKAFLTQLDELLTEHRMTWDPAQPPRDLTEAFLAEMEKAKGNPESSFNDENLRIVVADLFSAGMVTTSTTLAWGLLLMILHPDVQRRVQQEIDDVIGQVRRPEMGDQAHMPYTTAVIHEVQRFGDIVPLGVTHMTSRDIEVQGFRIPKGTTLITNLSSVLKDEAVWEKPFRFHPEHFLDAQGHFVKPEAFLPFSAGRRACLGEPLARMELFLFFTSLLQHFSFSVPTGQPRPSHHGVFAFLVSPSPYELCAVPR

SMILES	AC50	activity, negative = inhibition
CO[C@@H]1COC(=O)C/C=C\[C@@H](C)COC(=O)[C@H](COCc2ccccc2)NC(=O)C/C=C\[C@H]1C	–	10.2% [at 11.4 µM]
N#Cc1cc(N)ccc1Sc1ccc(Cl)cc1	22.4 µM (active)	–
CN(C)c1ncc2nc(-c3ccc(F)cc3)c(=O)n(CCc3ccccc3)c2n1	inactive	–
CN1CCC(=C2c3ccccc3C=Cc3ccccc32)CC1	2.51 µM (active)	–
CN(C)c1ncc2nc(-c3ccccc3)c(=O)n(C)c2n1	inactive	–
c1csc(CNc2ncncc2-c2ccoc2)c1	15.8 µM (active)	–
COc1ccc(NC(=O)c2ncn[nH]2)cc1	inactive	–
Cc1cc(Oc2ccccc2)nc(NCc2ccccc2)n1	inactive	–
Cc1[nH]nc(-c2ccc(OCc3cnn(-c4ccccc4)c3)cc2O)c1Oc1ccccc1F	11.2 µM (active)	–
CCN1CCC[C@H]1CNC(=O)c1cc(S(N)(=O)=O)ccc1OC	–	-18.3% [at 25.6 µM]
C[N+](C)(CCCOc1ccccc1)c1ccccc1	0.0158 µM (active)	–
COc1cccc(-c2cc(C(=O)N/N=C/c3ccc(OC)c(COC(C)=O)c3)c3ccccc3n2)c1	inactive	–
CC(NC(=O)CCSc1nc(-c2ccc3c(c2)OCO3)cc(C(F)(F)F)n1)c1ccccc1 (stereo unspecified)	1 µM (active)	–
Oc1ccccc1C1Nc2cccc3cccc(c23)N1	10 µM (active)	–
CCOC(=O)C1=C(COc2ccc(F)cc2Cl)NC(=O)NC1c1cc(C)ccc1C (stereo unspecified)	inactive	–
N#C/C(=N\O)c1nc(-c2ccccc2)cs1	inactive	–
CS(=O)(=O)N1CCC[C@@]2(CCN(C(=O)Nc3ccccc3)C2)C1	inactive	–
Cc1cc2c(cc1S(N)(=O)=O)S(=O)(=O)CCC2	inactive	–
O=C(OCc1ccc(Cl)cc1)c1ccccc1C(=O)c1ccccc1	inactive	–
COC(=O)Nc1nc2ccc(SC(C)C)cc2[nH]1	–	-3.07% [at 25.6 µM]
CCOc1ccc(-c2nnn(CC(=O)Nc3cc(OC)ccc3OC)n2)cc1OCC	inactive	–
COc1ccc(CN2CCN(C(=O)CC(C)C)CC2)c(OC)c1OC	inactive	–

SMILES	AC50	activity, negative = inhibition
O=C(Nc1ccccc1)N(Cc1ccccc1)CC(O)C(F)(F)F (stereo unspecified)	inactive	–
CCOc1cccc(/C(O)=C2/C(=O)C(=O)N(Cc3ccco3)C2c2ccncc2)c1 (stereo unspecified)	inactive	–
Cc1cc(NC(=O)C2C3C(=O)N(Cc4ccc(Cl)cc4)C(C(=O)NC(C)(C)C)C34C=CC2(C)O4)no1 (stereo unspecified)	inactive	–
Cc1cccc2sc(NC(=O)C3c4ccccc4Oc4ccccc43)nc12	inactive	–
COc1cc(CNCCc2ccccc2)ccc1OCC(=O)NC(C)(C)C	3.16 µM (active)	–
O=S(=O)(c1ccccc1)N1CCC2(CCCN(c3ccccn3)C2)CC1	12.6 µM (active)	–
CN(C)c1ncc2nc(-c3ccc(F)cc3)c(=O)n(C3CC3)c2n1	inactive	–
CCCn1nnc(NC(=O)Cc2ccccc2)n1	inactive	–
Cn1cc(-c2nc3cncnc3n(CCN)c2=O)c2ccccc21	inactive	–
Cc1ccc(S(=O)(=O)/N=C(/Nc2c(C)n(C)n(-c3ccccc3)c2=O)c2ccc(Cl)cc2)cc1	inactive	–
O=C1C2ON(c3ccccc3)C(c3ccncc3)C2C(=O)N1c1ccccc1 (stereo unspecified)	inactive	–
Cc1cc2ncn(/N=C/c3ccc([N+](=O)[O-])o3)c2cc1C	inactive	–
COc1cccc(CNCCNC(=O)c2nonc2N)c1	3.16 µM (active)	–
c1ccc(-n2ncc3c2ncn2cnnc32)cc1	inactive	–
O=C(Nc1ccccc1)N1CC2(CCN(C(=O)c3cc(C(F)(F)F)cc(C(F)(F)F)c3)CC2)C1	inactive	–
O=C(Cn1ccc(=O)[nH]c1=O)Nc1ccc(C(=O)O)c(O)c1	–	-2.13% [at 11.4 µM]
CC1=NNC(=S)NCCCN2CCN(CCCNC(=S)NN=C(C)C=NNC(=S)NCCCN3CCN(CCCNC(=S)NN=C1)CC3)CC2	–	-0.261% [at 11.4 µM]
Cc1ccc2c(c1)N(CC(=O)NC1CCCc3ccccc31)C(=O)CO2 (stereo unspecified)	12.6 µM (active)	–
O=C(N[C@@]1(C(=O)O)C[C@@H]1c1ccccc1)c1ccccc1	–	11.3% [at 11.4 µM]
CCC[C@H]1C(=O)N2C(N(C)C)=Nc3ccc(C)cc3N2C1=O	inactive	–
Cc1ccc2nc(SCC(=O)Nc3nnc(SCC(N)=O)s3)[nH]c2c1	inactive	–
COc1ccc2[nH]cc(CCNc3ncnc4ccc(-c5cccnc5)cc34)c2c1	7.94 µM (active)	–

SMILES	AC50	activity, negative = inhibition
COC(=O)C/C=C\[C@@H](C)[C@@H](/C=N\O[C@@H](C)c1cc(-c2c(C)cc(C)cc2C)no1)OC	–	-10.8% [at 11.4 µM]
CN1CCC2(CC1)CCN(C(=O)c1cc(C(F)(F)F)cc(C(F)(F)F)c1)CC2	inactive	–
Cc1ccc(N=Cc2cc(C)n(C3CCCC3)c2C)cc1	15.8 µM (active)	–
Cc1ccc(CNC(=O)C2(NC(=O)Nc3ccc(C)cc3)CCCCC2)cc1	inactive	–
N#CCCn1c(=O)c(-c2cccs2)nc2cnc(Oc3cccc(Cl)c3)nc21	inactive	–
CCn1cc(C(=O)N/N=C(/C)c2ccc(F)cc2)c(=O)c2cc(F)c(N3CCCC3)cc21	inactive	–
Nc1[nH]c(=S)[nH]c(=O)c1N=Nc1c(Br)cc(S(N)(=O)=O)cc1Br	–	7.23% [at 11.4 µM]
CC(=O)c1cc(NC(=O)c2cccc(C(F)(F)F)c2)c(=O)oc1/C=C/N(C)C	inactive	–
NCCSSCCN	inactive	–
COc1cc(OC)c(C(=O)CCCCN2CCC3(CC2)NC(=O)NC3=O)cc1NS(=O)(=O)c1ccc(C(F)(F)F)cc1	inactive	–
Cc1[nH]n(C(C)(C)C)c(=O)c1Sc1ccccc1	inactive	–
O=C(O)/C(=C\c1ccc(O)cc1)c1cccc2ccccc12	–	-6.42% [at 11.4 µM]
C#CCCCO/N=C1/C[C@@H](O)[C@@H](O)[C@@H]2[C@@H]3C(=O)N(CC)C(=O)[C@H]3CC[C@H]12	–	14.7% [at 11.4 µM]
CCc1nc(SCC(=O)c2ccc(Cl)s2)c2oc3ccccc3c2n1	inactive	–
O=C(O)CCc1nc(-c2ccccc2-n2cccc2)no1	–	-11.8% [at 11.4 µM]
CCCCCN=c1ccn(Cc2ccccc2)c2ccccc12	10 µM (active)	–
Cc1cnn(-c2ccc3nnc(-c4ccc(Cl)cc4)n3n2)c1	inactive	–
O=C(O)C1=CCCNC1	inactive	–
O=C1C=C(NCC2CCCO2)C2(CCCCC2)O1 (stereo unspecified)	inactive	–
O=C(C1CCCCC1)N1CC(=O)N2CCc3ccccc3[C@@H]2C1	–	-6.05% [at 25.6 µM]
O=C1CSC(c2ccccc2F)N1c1cc(Cl)ccc1O (stereo unspecified)	31.6 µM (active)	–
COC(=O)CSc1ccc(C#N)c(SCC(=O)OC)c1	inactive	–

SMILES	AC50	activity, negative = inhibition
COc1ccc(CNc2nc(-c3c(C)noc3C)nc3ccccc23)c(OC)c1	inactive	–
CC(=O)N1CCC2(CCCN(C(=O)Nc3cccc(F)c3)C2)CC1	inactive	–
Cc1ccc(NC(=O)NNC(=O)Cn2nc(-c3ccccc3)c(-c3ccccc3)c(C#N)c2=O)cc1	inactive	–
C=CCNC(=S)N/N=C/c1ccc(-c2cc(Cl)ccc2Cl)o1	inactive	–
O=C(Nc1cccc(C(=O)Nc2ccc(S(=O)(=O)O)c3cc(S(=O)(=O)O)cc(S(=O)(=O)O)c23)c1)Nc1cccc(C(=O)Nc2ccc(S(=O)(=O)O)c3cc(S(=O)(=O)O)cc(S(=O)(=O)O)c23)c1	inactive	–
CC(O)(CS(=O)(=O)Cc1ccccc1Cl)C(=O)Nc1cccc(C(F)(F)F)c1 (stereo unspecified)	inactive	–
c1ccc(C(CCN2CC3CCC(CC3)C2)c2ccccc2)cc1	0.794 µM (active)	–
CCCn1nnnc1-c1cccc(Cl)c1	inactive	–
Cc1c(Br)c([N+](=O)[O-])nn1C(C)C(=O)Nc1nccs1 (stereo unspecified)	inactive	–
COc1cc(CC(=O)O)c(C(C)=O)cc1OC	inactive	–
O=c1c(-c2nc3ccccc3s2)cccn1Cc1ccc(Cl)cc1	inactive	–
CC(=O)OC[C@@H]1O[C@H](C/C=N\O[C@@H](C)c2cn([C@H]3COC[C@H]3O)nn2)C=C[C@@H]1OC(C)=O	–	10.3% [at 11.4 µM]
COC(=O)N1CCC2(CCN(C(=O)Nc3ccccc3)CC2)CC1	inactive	–
O=c1c(-c2cccs2)nc2cnc(Nc3ccccc3)nc2n1C[C@H]1CCCO1	inactive	–
COc1ccc(Sc2ccc(NC(=O)c3ccccc3Cl)cc2C#N)cc1	inactive	–
COc1cc2c(cc1OC)C(C(=O)Nc1ccc3c(c1)OCCO3)C(c1cccnc1)N(C)C2=O (stereo unspecified)	inactive	–
OC[C@@H](O)COc1cccc2ccccc12	inactive	–
COc1cccc(Nc2ncc3nc(-c4ccccc4)c(=O)n(C)c3n2)c1	inactive	–
COc1ccccc1N1CCN(CCCCNS(=O)(=O)c2cccc3c(N(C)C)cccc23)CC1	15.8 µM (active)	–
Cc1ccc2cc(C)c3nnc(SCC(=O)NCc4ccco4)n3c2c1	inactive	–
CN(c1ccc(C(=O)NCC2CCCO2)cc1)S(=O)(=O)c1ccccc1 (stereo unspecified)	inactive	–
CCCCOC(=O)Nc1nc2ccccc2s1	inactive	–

SMILES	AC50	activity, negative = inhibition
CCN(CC)C(=O)C1CCCN(c2ccc([N+](=O)[O-])cc2/C=N/NC(=O)c2ccc([N+](=O)[O-])cc2)C1 (stereo unspecified)	inactive	–
CC(=O)NCCNc1ncnc2ccc(-c3ccoc3)cc12	inactive	–
Cc1cccc(N(CC(=O)N2CCOCC2)S(C)(=O)=O)c1	inactive	–
O=C(NC(Cc1ccccc1)C(=O)O)/C(=C\c1ccco1)NC(=O)c1ccc(Br)cc1 (stereo unspecified)	inactive	–
N=C(N)SCc1cccc2c(=O)cc(-c3ccccc3)oc12	2.51 µM (active)	–
Cc1noc2ncnc(Oc3ccc4ccccc4c3)c12	inactive	–
Cn1cccc1C(=O)N1CCC2(CCCN(Cc3ccc(C#N)cc3)C2)CC1	inactive	–
Nc1ccccc1Nc1ccccc1	22.4 µM (active)	–
CCOC(=O)C1=C(C)NC(=O)N[C@@H]1c1coc2cc(C)cc(C)c2c1=O	–	0.866% [at 11.4 µM]
Cc1cc(C)n2c(SCC(=O)N(C)C3CCS(=O)(=O)C3)nnc2n1 (stereo unspecified)	inactive	–
COc1cccc([C@@H]2Oc3ccc(OC)cc3/C(=N/O[C@@H](C)CN3CCCc4nc(C)c(C)cc43)[C@@H]2O)c1	3.98 µM (active)	–
N/C(=N\O)c1cn([C@@H]2O[C@@H](CO)[C@H](O)[C@@H]2O)c2ncnc(NO)c12	–	14.4% [at 11.4 µM]
COCCSc1nnc(NC(=O)C(C)(C)C)s1	inactive	–
COCCn1c(=O)cnc2cnc(Oc3ccc(OC)cc3)nc21	inactive	–
COc1ccc(-n2c(=O)c(-c3ccc(Cl)cc3)nc3cnc(N4CCNCC4)nc32)cc1	inactive	–
CCc1cc2c(=O)[nH]cnc2s1	inactive	–
O=C(NC1CCCCC1)C(c1cccs1)N(C(=O)C(F)(F)F)c1ccccc1 (stereo unspecified)	10 µM (active)	–
COc1cccc(-c2ccc3ncnc(NCc4cccs4)c3c2)c1	10 µM (active)	–
